# Measured values taken from PubChem BioAssay (NCI).
# About 79,000 compounds went through this panel and 15% of them were active in at least one assay; those are over-represented in the sample as a whole. Values without a mark were called inactive. Active and inactive are the calls of the source. Cut-off read from the data, not from the text of the source: active = growth inhibition above about 70%; inactive = the rest.
# Columns and labels:
# [1] = NCI Yeast Anticancer Drug Screen. Data for the rad50 strain (AID 155);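 note: 0% = growth of vehicle-only cultures of the same strain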; conditions: S. cerevisiae rad50 strain growth inhibition, active compounds read high
# Procedure, shortened: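 A DNA repair-deficient yeast mutant serves as the test organism; compound-induced growth inhibition is calculated against vehicle-treated cells.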
# [2] = NCI Yeast Anticancer Drug Screen. Data for the mec2-1 strain (AID 157); conditions: S. cerevisiae mec2-1 strain, active compounds read high
# Procedure, shortened: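 Using mec2-1 yeast: add compound, measure growth, express inhibition versus vehicle-treated cultures.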
# [3] = NCI Yeast Anticancer Drug Screen. Data for the sgs1 mgt1 strain (AID 161);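 note: 0% = growth of cultures given vehicle only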; conditions: S. cerevisiae sgs1 mgt1 strain, active compounds read high
# Procedure, shortened: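 This yeast growth screen uses a strain with defined DNA-repair lesions; compound-treated growth is compared with vehicle-treated growth.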
# [4] = NCI Yeast Anticancer Drug Screen. Data for the cln2 rad14 strain (AID 165);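 note: 0% = growth equal to vehicle treated cultures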; conditions: S. cerevisiae cln2 rad14 strain, active compounds read high
# Procedure, shortened: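 Yeast strain cln2 rad14, bearing defects in cell cycle control and DNA repair, serves as the test system; values reflect growth inhibition compared with vehicle.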
# [5] = NCI Yeast Anticancer Drug Screen. Data for the bub3 strain (AID 167); conditions: S. cerevisiae bub3 mutant strain, active compounds read high
# Procedure, shortened: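 Inhibition values come from growth of compound-treated mutant yeast normalised to vehicle-treated controls.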
# [6] = NCI Yeast Anticancer Drug Screen. Data for the mlh1 rad18 strain (AID 175); conditions: S. cerevisiae mlh1 rad18 strain growth inhibition, active compounds read high
# Procedure, shortened: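 Steps: expose repair-defective yeast to compound; measure growth; express inhibition against vehicle-treated controls.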
# [7] = at 5.0 µM (retest, dose inferred, filed as 0.5)
# [8] = at 50.0 µM (retest, dose inferred, filed as 5.0)
Structure (SMILES),"growth inhibition [1, 7]","growth inhibition [1, 8]",growth inhibition ([1]; at 50.0 µM),"growth inhibition [2, 7]","growth inhibition [2, 8]",growth inhibition ([2]; at 50.0 µM),"growth inhibition [3, 7]","growth inhibition [3, 8]",growth inhibition ([3]; at 50.0 µM),"growth inhibition [4, 7]","growth inhibition [4, 8]",growth inhibition ([4]; at 50.0 µM),"growth inhibition [5, 7]","growth inhibition [5, 8]",growth inhibition ([5]; at 50.0 µM),"growth inhibition [6, 7]","growth inhibition [6, 8]",growth inhibition ([6]; at 50.0 µM)
CN=C(N)N/N=C(\C)c1ccc2sc3ccc(/C(C)=N/NC(N)=NC)cc3c2c1,49%,55%,74.7% (active),-4%,-2%,24.5%,23%,14%,13%,17%,7%,20.8%,24%,20%,-8.5%,14%,17%,30.2%
O=[C-]c1ccccc1[C-]=O.[Pd+2].c1ccc([PH+](c2ccccc2)c2ccccc2)cc1.c1ccc([PH+](c2ccccc2)c2ccccc2)cc1,11%,44%,34.6%,7%,54%,35%,23%,69%,84.5% (active),5%,40%,-0.7%,4%,97% (active),14.7%,14%,80% (active),60.9%
O=[N+]([O-])c1c[c]([Hg][Cl])c(O)[c]([Hg][Cl])c1,44%,99% (active),88.7% (active),52%,99% (active),92.4% (active),100% (active),78% (active),92.4% (active),94% (active),97% (active),91% (active),99% (active),91% (active),90.1% (active),41%,99% (active),89.2% (active)
CCN(CC)C(=S)[S-].CCN(CC)C(=S)[S-].O=C(O)CC([S-])C(=O)O.[Fe+3] (configuration not stated),4%,98% (active),61.8%,9%,99% (active),55.8%,35%,99% (active),76.8% (active),30%,98% (active),43.8%,-1%,98% (active),45.7%,38%,98% (active),87.2% (active)
CCC[CH2][Pb]([CH2]CCC)([CH2]CCC)[n]1ccnc1,99% (active),99% (active),90.2% (active),99% (active),99% (active),92.7% (active),98% (active),98% (active),93.7% (active),97% (active),99% (active),91.6% (active),99% (active),93% (active),92.2% (active),99% (active),99% (active),91% (active)
COCCOCCOC(=O)CBr,-2%,96% (active),86.1% (active),-7%,96% (active),82.5% (active),1%,97% (active),88.7% (active),1%,68%,40.7%,-3%,94% (active),77.8% (active),-3%,97% (active),92.2% (active)
CC(=O)[CH-]C(C)=O.CC(=O)[CH-]C(C)=O.[O-]c1ccccc1.[O-]c1ccccc1.[Ti+4],25%,25%,40.3%,20%,20%,0.3%,19%,19%,11.4%,21%,21%,15.2%,6%,6%,7.05%,-9%,-9%,16.9%
O=C(O)C(O)(c1ccc(-c2ccccc2)cc1)c1ccc(-c2ccccc2)cc1,16%,91% (active),96.4% (active),13%,93% (active),97% (active),0%,95% (active),96.2% (active),5%,93% (active),95% (active),-12%,93% (active),96.9% (active),1%,96% (active),96.8% (active)
O=[As]c1ccccc1O (configuration not stated),1%,96% (active),96.6% (active),0%,98% (active),98.1% (active),2%,98% (active),90.3% (active),-9%,98% (active),92.2% (active),-5%,97% (active),97.3% (active),-1%,98% (active),96.5% (active)
C[CH2][Sn]([Cl])([CH2]C)[CH2]C,7%,87% (active),98.3% (active),0%,84% (active),98.1% (active),0%,91% (active),97.3% (active),-6%,60%,80.8% (active),-18%,83% (active),98.2% (active),2%,92% (active),98.2% (active)
CC(C)C12C=C3CCC4C(C)(C(=O)O)CCCC4(C)C3(CC1)OO2 (configuration not stated),13%,90% (active),93.7% (active),-1%,95% (active),95% (active),7%,90% (active),97.6% (active),-6%,94% (active),86.4% (active),-8%,91% (active),96.4% (active),1%,95% (active),96.9% (active)
CC(=O)NC1=C(N(CCCl)CCCl)C(=O)c2ccccc2C1=O,20%,98% (active),99% (active),12%,98% (active),98.2% (active),18%,99% (active),98.2% (active),-4%,96% (active),96.2% (active),23%,97% (active),99% (active),18%,98% (active),98.9% (active)
Cl[C](Cl)(Cl)[Hg][C](Cl)(Cl)Cl,80% (active),96% (active),89.8% (active),90% (active),94% (active),92.7% (active),100% (active),100% (active),92.8% (active),99% (active),99% (active),91.5% (active),100% (active),97% (active),91.3% (active),78% (active),95% (active),90.2% (active)
C=C1C(=O)O[C@@H]2C[C@@H](C)[C@@H]3C=CC(=O)[C@@]3(C)[C@@H](O)[C@H]12,16%,16%,9.25%,2%,19%,17.4%,3%,31%,27.5%,11%,14%,22.1%,-18%,3%,22.9%,11%,27%,32.2%
CCSc1nc(=[N+]2CCCC2)ss1,33%,99% (active),98.5% (active),25%,100% (active),97.5% (active),36%,99% (active),98.8% (active),29%,100% (active),81.7% (active),17%,100% (active),89.3% (active),44%,99% (active),97% (active)
CC1c2c(n(C)c3ccccc23)C2CCC3(CO3)C1N2Cc1ccccc1 (configuration not stated),25%,97% (active),90.5% (active),22%,99% (active),92% (active),42%,99% (active),93.3% (active),24%,98% (active),90% (active),26%,99% (active),92.5% (active),35%,98% (active),92.2% (active)
CC1Oc2cc3c(-c4c(O)cc(O)c5c(O)c6c(cc45)OC(C)C(C)C6=O)c(O)cc(O)c3c(O)c2C(=O)C1C (configuration not stated),8%,85% (active),83.1% (active),-10%,83% (active),84.2% (active),-2%,86% (active),83% (active),30%,69%,82.8% (active),-8%,81% (active),81.2% (active),10%,84% (active),84.2% (active)
CCOc1c(Br)cc(/C=C(\C)[N+](=O)[O-])cc1OC,2%,7%,61.9%,-1%,9%,78.5% (active),6%,9%,87.3% (active),-1%,-3%,93.4% (active),-4%,2%,72.5% (active),-5%,4%,79.7% (active)
CCCCCc1cc(/C=C2/N=C(c3ccc[nH]3)C=C2OC)[nH]c1C,47%,77% (active),83.9% (active),49%,81% (active),85.5% (active),75% (active),86% (active),86.8% (active),46%,81% (active),84.3% (active),80% (active),79% (active),83.8% (active),71% (active),77% (active),84% (active)
